Test results reported in PubChem BioAssay AID1159580 (chemical genetic matrix, 2015).
In all, about 5,500 compounds went through this assay and about 2,000 (36%) were called active. About 18% were inconclusive and are not listed. Cut-off read from the data, not from the text of the source: active = normalized growth mostly below about 0.91 (no sharp cut-off); inconclusive = no clear call, values can overlap the other calls; inactive = mostly above about 0.92. This is one part of the list.

Experiment: chemical genetic growth profiling, strain panel (AID 1159580);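 note: tested at 20 µM; growth read once vehicle control cultures reached saturation at 30 °C; 1 = growth at the plate median or of vehicle wells; lower values mean less growth of the strain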
Conditions: growth OD
[1] = S. cerevisiae deletion strains, locus YCL061C, strain MRC1, active compounds read low

Measured: normalized growth

CC(=CC1CCC(C)C2C1=C(C)CC2O)C(=O)O (stereo not drawn)
inactive: S. cerevisiae deletion strains, locus YAL021C, strain ccr4, active compounds read low 1.01 | S. cerevisiae deletion strains, locus YAL026C, strain drs2, active compounds read low 1.04 | S. cerevisiae deletion strains, locus YAL030W, strain snc1, active compounds read low 1.01 | S. cerevisiae deletion strains, locus YBL061C, strain skt5, active compounds read low 1.02 | S. cerevisiae deletion strains, locus YBR009C, strain hhf1, active compounds read low 1.01 | S. cerevisiae deletion strains, locus YBR023C, strain chs3, active compounds read low 1.02 | S. cerevisiae deletion strains, locus YBR171W, strain sec66, active compounds read low 1.02 | S. cerevisiae deletion strains, locus YBR231C, strain swc5, active compounds read low 1.02 | S. cerevisiae deletion strains, locus YBR279W, strain paf1, active compounds read low 1.02 | S. cerevisiae deletion strains, locus YCL011C, strain gbp2, active compounds read low 1.02 | S. cerevisiae deletion strains, locus YCL016C, strain dcc1, active compounds read low 1.01 | [1] 1.02 | S. cerevisiae deletion strains, locus YCL069W, strain vba3, active compounds read low 1.01 | S. cerevisiae deletion strains, locus YCR088W, strain abp1, active compounds read low 1.01 | S. cerevisiae deletion strains, locus YDL005C, strain med2, active compounds read low 1.03 | S. cerevisiae deletion strains, locus YDL040C, strain nat1, active compounds read low 1.01 | S. cerevisiae deletion strains, locus YDR001C, strain nth1, active compounds read low 1.01 | S. cerevisiae deletion strains, locus YDR069C, strain doa4, active compounds read low 1 | S. cerevisiae deletion strains, locus YDR137W, strain rgp1, active compounds read low 1.04 | S. cerevisiae deletion strains, locus YDR159W, strain sac3, active compounds read low 1.04 | S. cerevisiae deletion strains, locus YDR195W, strain ref2 1.02 | S. cerevisiae deletion strains, locus YDR297W, strain sur2, active compounds read low 1.02 | S. cerevisiae deletion strains, locus YDR334W, strain swr1, active compounds read low 1.02 | S. cerevisiae deletion strains, locus YDR335W, strain msn5, active compounds read low 1.02 | S. cerevisiae deletion strains, locus YDR392W, strain spt3, active compounds read low 0.944 | S. cerevisiae deletion strains, locus YEL003W, strain gim4, active compounds read low 1.02 | S. cerevisiae deletion strains, locus YEL037C, strain rad23, active compounds read low 1.01 | S. cerevisiae deletion strains, locus YEL061C, strain CIN8 (second series), active compounds read low 1.02 | S. cerevisiae deletion strains, locus YER015W, strain faa2, active compounds read low 1.03 | S. cerevisiae deletion strains, locus YER016W, strain bim1, active compounds read low 1.02 | S. cerevisiae deletion strains, locus YER111C, strain swi4, active compounds read low 1.01 | S. cerevisiae deletion strains, locus YER155C, strain BEM2 (second series), active compounds read low 1.03 | S. cerevisiae deletion strains, locus YFR010W, strain ubp6, active compounds read low 1.03 | S. cerevisiae deletion strains, locus YGL167C, strain pmr1, active compounds read low 1.01 | S. cerevisiae deletion strains, locus YGL173C, strain kem1, active compounds read low 1.03 | S. cerevisiae deletion strains, locus YGL227W, strain vid30, active compounds read low 1.01 | S. cerevisiae deletion strains, locus YGL240W, strain doc1, active compounds read low 1.02 | S. cerevisiae deletion strains, locus YGL253W, strain hxk2, active compounds read low 1.03 | S. cerevisiae deletion strains, locus YHR013C, strain ard1, active compounds read low 1.03 | S. cerevisiae deletion strains, locus YHR027C, strain rpn1, active compounds read low 1.04 | S. cerevisiae deletion strains, locus YHR142W, strain chs7, active compounds read low 1.02 | S. cerevisiae deletion strains, locus YJL092W, strain hpr5, active compounds read low 1.02 | S. cerevisiae deletion strains, locus YJL095W, strain BCK1 (second series), active compounds read low 1.02 | S. cerevisiae deletion strains, locus YJL115W, strain asf1, active compounds read low 1.02 | S. cerevisiae deletion strains, locus YJL129C, strain trk1, active compounds read low 1.04 | S. cerevisiae deletion strains, locus YJL154C, strain vps35, active compounds read low 1.01 | S. cerevisiae deletion strains, locus YJL164C, strain tpk1, active compounds read low 1.01 | S. cerevisiae deletion strains, locus YJL166W, strain qcr8, active compounds read low 1.02 | S. cerevisiae deletion strains, locus YKL160W, strain elf1, active compounds read low 1 | S. cerevisiae deletion strains, locus YKR026C, strain gcn3, active compounds read low 1.01 | S. cerevisiae deletion strains, locus YKR091W, strain srl3, active compounds read low 1.02 | S. cerevisiae deletion strains, locus YLL001W, strain dnm1, active compounds read low 1.03 | S. cerevisiae deletion strains, locus YLL026W, active compounds read low 1.03 | S. cerevisiae deletion strains, locus YLL041C, strain sdh2, active compounds read low 1.01 | S. cerevisiae deletion strains, locus YLR027C, strain aat2, active compounds read low 1.02 | S. cerevisiae deletion strains, locus YLR221C, strain rsa3, active compounds read low 1.01 | S. cerevisiae deletion strains, locus YLR258W, strain gsy2, active compounds read low 1.01 | S. cerevisiae deletion strains, locus YLR262C, strain YPT6 (second series), active compounds read low 1.02 | S. cerevisiae deletion strains, locus YLR320W, strain mms22, active compounds read low 1.02 | S. cerevisiae deletion strains, locus YLR342W, strain FKS1, active compounds read low 1.02 | S. cerevisiae deletion strains, locus YLR357W, strain rsc2, active compounds read low 0.995 | S. cerevisiae deletion strains, locus YLR370C, strain arc18, active compounds read low 0.997 | S. cerevisiae deletion strains, locus YLR384C, strain iki3, active compounds read low 1.02 | S. cerevisiae deletion strains, locus YML120C, strain ndi1, active compounds read low 1.02 | S. cerevisiae deletion strains, locus YMR058W, strain fet3, active compounds read low 1.03 | S. cerevisiae deletion strains, locus YMR125W, strain sto1, active compounds read low 0.987 | S. cerevisiae deletion strains, locus YMR129W, active compounds read low 1.02 | S. cerevisiae deletion strains, locus YMR205C, strain PFK2, active compounds read low 1.02 | S. cerevisiae deletion strains, locus YMR231W, strain pep5, active compounds read low 1.02 | S. cerevisiae deletion strains, locus YNL071W, strain lat1, active compounds read low 1.03 | S. cerevisiae deletion strains, locus YNL209W, strain ssb2, active compounds read low 1.03 | S. cerevisiae deletion strains, locus YNL248C, strain rpa49, active compounds read low 1.07 | S. cerevisiae deletion strains, locus YNL322C, strain KRE1 (second series), active compounds read low 1.01 | S. cerevisiae deletion strains, locus YNR049C, strain mso1, active compounds read low 1.01 | S. cerevisiae deletion strains, locus YOR001W, strain rrp6, active compounds read low 1.04 | S. cerevisiae deletion strains, locus YOR070C, strain gyp1, active compounds read low 1 | S. cerevisiae deletion strains, locus YOR080W, strain dia2, active compounds read low 1.02 | S. cerevisiae deletion strains, locus YOR083W, strain WHI5, active compounds read low 1.01 | S. cerevisiae deletion strains, locus YOR106W, strain vam3, active compounds read low 1.01 | S. cerevisiae deletion strains, locus YOR265W, strain rbl2, active compounds read low 1.02 | S. cerevisiae deletion strains, locus YOR270C, strain vph1, active compounds read low 1.07 | S. cerevisiae deletion strains, locus YOR290C, strain snf2, active compounds read low 0.989 | S. cerevisiae deletion strains, locus YPL051W, strain arl3, active compounds read low 1.03 | S. cerevisiae deletion strains, locus YPL078C, strain atp4, active compounds read low 1.01 | S. cerevisiae deletion strains, locus YPL106C, strain sse1, active compounds read low 1.03 | S. cerevisiae deletion strains, locus YPL240C, strain hsp82, active compounds read low 1.02

CCOC(=O)c1c[nH]c2c(F)cccc2c1=O
inactive: S. cerevisiae deletion strains, locus YBR229C, strain ROT2, active compounds read low 1 | [1] 0.985 | S. cerevisiae deletion strains, locus YDL101C, strain DUN1, active compounds read low 0.963 | S. cerevisiae deletion strains, locus YDR150W, strain NUM1, active compounds read low 0.963 | S. cerevisiae deletion strains, locus YEL061C, strain CIN8, active compounds read low 1.04 | S. cerevisiae deletion strains, locus YGR078C, strain PAC10, active compounds read low 0.982 | S. cerevisiae deletion strains, locus YHR030C, strain SLT2, active compounds read low 1.03 | S. cerevisiae deletion strains, locus YHR087W, strain rtc3, active compounds read low 1.02 | S. cerevisiae deletion strains, locus YJL187C, strain SWE1, active compounds read low 1.01 | S. cerevisiae deletion strains, locus YJR043C, strain POL32, active compounds read low 0.988 | S. cerevisiae deletion strains, locus YJR075W, strain HOC1, active compounds read low 0.973 | S. cerevisiae deletion strains, locus YKL190W, strain CNB1, active compounds read low 0.993 | S. cerevisiae deletion strains, locus YLR039C, strain RIC1, active compounds read low 1.06 | S. cerevisiae deletion strains, locus YLR058C, strain SHM2 (second series), active compounds read low 1.01 | S. cerevisiae deletion strains, locus YLR085C, strain ARP6, active compounds read low 1.03 | S. cerevisiae deletion strains, locus YLR262C, strain YPT6, active compounds read low 1.04 | S. cerevisiae deletion strains, locus YML094W, strain GIM5, active compounds read low 1.02 | S. cerevisiae deletion strains, locus YMR219W, strain ESC1, active compounds read low 0.997 | S. cerevisiae deletion strains, locus YMR263W, strain SAP30, active compounds read low 1.01 | S. cerevisiae deletion strains, locus YNL153C, strain GIM3, active compounds read low 0.973 | S. cerevisiae deletion strains, locus YNL298W, strain CLA4 (second series), active compounds read low 0.981 | S. cerevisiae deletion strains, locus YNL322C, strain KRE1, active compounds read low 0.996 | S. cerevisiae deletion strains, locus YNR030W, strain Alg12, active compounds read low 0.978 | S. cerevisiae deletion strains, locus YPL055C, strain LGE1, active compounds read low 1.02 | S. cerevisiae deletion strains, locus YPL241C, strain CIN2, active compounds read low 0.962 | S. cerevisiae deletion strains, locus YPR135W, strain CTF4, active compounds read low 0.985 | S. cerevisiae strains, strain wild type, active compounds read low 0.989
